We go through 24 compounds from PubChem BioAssay AID1347142 (National Center for Advancing Translational Sciences (NCATS), 2019).

Inconclusive results are not listed. Calls of active or inactive are those of the source. The call rests on the fitted dose curve; in most records, active means well fitted inhibition curve with a large enough effect; inconclusive means small, poorly fitted or top-dose-only effect; inactive means no such curve, though single readings can be large or run the other way.
Further: nearly all actives have a fitted effect of over 80% in size.
Potency means the concentration at half of the fitted maximal effect.

Sequence of N-terminal Xaa-Pro-Lys N-methyltransferase 1 (Homo sapiens) (Q9BV86 whole entry, looked up): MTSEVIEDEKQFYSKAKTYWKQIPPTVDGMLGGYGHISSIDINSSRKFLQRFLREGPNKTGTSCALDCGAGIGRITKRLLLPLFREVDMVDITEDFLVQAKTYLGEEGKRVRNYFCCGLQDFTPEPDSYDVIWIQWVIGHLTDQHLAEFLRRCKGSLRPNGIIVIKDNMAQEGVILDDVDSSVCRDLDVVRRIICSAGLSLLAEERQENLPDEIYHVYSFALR

The target of the assay is N-terminal Xaa-Pro-Lys N-methyltransferase 1 (Homo sapiens) (UniProt Q9BV86). The assay is described as follows: qHTS Assay for Inhibitors of N-terminal methyltransferase 1 (NTMT1): ThioGlo3 Assay Confirmatory Screen, Round 1. As to conditions: NTMT1 SAHH-coupled ThioGlo3 fluorescence, 30 min; series mostly up to 56.8 µM. Put shortly:
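Human NTMT1 at 125 nM was preincubated 1 min at room temperature with compounds at various concentrations or 1 uM RCC1-6 control. Substrate mix (100 uM SAM, 10 uM SAHH, 15 uM ThioGlo3) was added, and fluorescence (Ex 340/Em 450 nm) was read at start and after 30 min, normalized to background.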
As to `COc1cc2nc(N3CCN(C)CC3)nc(NCCC3CC3)c2cc1OC`, the Potency was 24.1 µM (active).
Next, `Nc1ncnc2c1nc(N1CCCCC1)n2[C@@H]1O[C@@H]2COP(=O)(O)O[C@H]2[C@H]1O`: “inactive”.
Next, `COc1cc2c(NC3CCN(C(C)C)CC3)nc(N3CCCN(C)CC3)nc2cc1OCCCN(C)C`: 24.1 µM (active); `COC(=O)c1ccc2c(c1)nc(NC(=O)c1ccccc1)n2CCCc1ccccc1`: “inactive”; `OC[C@H]1O[C@@H](n2cnc3c(N[C@H]4C[C@H]5CC[C@@H]4C5)ncnc32)[C@H](O)[C@@H]1O`: “inactive”.
Under `Nc1nc(Nc2ccccc2)nc2c1ncn2[C@@H]1O[C@@H](CO)[C@H](O)[C@H]1O` stands “inactive”; under `O=C(Nc1ncnc2c1ncn2[C@@H]1O[C@@H]2COP(=O)(O)O[C@H]2[C@H]1O)c1ccccc1`, “inactive”; under `COc1cc2c(NC3CCN(C(C)C)CC3)nc(N3CCCCC3)nc2cc1OCCOCCN(C)C`, 27.1 µM (active).
As for `OCC1OC(n2cnc3c(NCc4ccco4)ncnc32)C(O)C1O` (centres undefined), the Potency is 19.2 µM (active).
Under `COc1cc2c(NC3CCN(C(C)C)CC3)nc(N3CCCCCC3)nc2cc1OCCOCCN(C)C` stands 21.5 µM (active); under `C=C1O[C@@](CO)(n2cnc3c(N)ncnc32)[C@H](O)[C@@H]1O`, “inactive”; under `COc1cc2c(NC3CCN(C)CC3)nc(N3CCCN(C)CC3)nc2cc1OCCCC(C)C`, 24.1 µM (active).
Next, `COc1cc2c(NC3CCN(C(C)C)CC3)nc(N3CCCCCC3)nc2cc1OCCCN1CCCC1`: 21.5 µM (active); `CSc1nc(N)c2ncn([C@@H]3O[C@H](COP(=O)(O)OP(=O)(O)O)C(O)[C@H]3O)c2n1` (some centres undefined): “inactive”.
Consider `COc1cc2nc(NC3CCN(C)CC3)nc(N3CCCN(C)CC3)c2cc1OC`, for which the Potency was 24.1 µM (active).
With `COc1cc2nc(N3CCN(C)CC3)nc(NC3CCCCC3)c2cc1OC`, the Potency is 27.1 µM (active).
Under `Nc1nc2c(ncn2[C@@H]2O[C@H](CO)[C@@H](O)[C@H]2O)c(=O)[nH]1` stands “inactive”.
As to `COc1cc2c(NC3CCN(C(C)C)CC3)nc(N3CCCN(C)CC3)nc2cc1OCCCN1CCCC1`, the Potency was 24.1 µM (active).
Next, `C[C@@H](Cc1ccccc1)Nc1ncnc2c1ncn2[C@@H]1O[C@H](CO)[C@@H](O)[C@H]1O`: “inactive”.
Next, `COc1cc2nc(N3CCOCC3)nc(NC3CC3)c2cc1OC`: 27.1 µM (active).
Turning to `OC[C@H]1O[C@H](n2cnc3c(NC4CCCC4)nc(Cl)nc32)[C@@H](O)[C@@H]1O`, the Potency entry is “inactive”.
Next, `COc1cc2nc(N3CCCN(C)CC3)nc(NC3CCOCC3)c2cc1OC`: 24.1 µM (active); `COc1cc2c(NC3CCN(C(C)C)CC3)nc(N3CCCN(C4CCCCC4)CC3)nc2cc1OCCCN1CCCCC1`: 24.1 µM (active); `COc1cc2nc(N3CCN(C)CC3)nc(NC3CCN(C)CC3)c2cc1OC`: 24.1 µM (active).
